TSHR ag: TSH receptor (human) agonism; HEK293-CNG-TSHR cells (CNG channel as cAMP sensor), membrane potential dye, cAMP; Potency, µM (doses to about 57.1 µM), inactives show top-dose activation, usual class: activators; 0.48% of 73,000 active; active = well fitted activation curve with a large enough effect in the main read-out, with a control signal flat, not every such curve was filed as active; inconclusive = small, poorly fitted or top-dose-only effect, or a change in a side signal; inactive = no such curve, though single readings can be large or run the other way; % of control where 0% means no effect;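 also: the control signal comes from parental cells without the receptor; potency is read from the fitted curve at half-maximal effect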
Target sequence (P16473 whole entry, looked up): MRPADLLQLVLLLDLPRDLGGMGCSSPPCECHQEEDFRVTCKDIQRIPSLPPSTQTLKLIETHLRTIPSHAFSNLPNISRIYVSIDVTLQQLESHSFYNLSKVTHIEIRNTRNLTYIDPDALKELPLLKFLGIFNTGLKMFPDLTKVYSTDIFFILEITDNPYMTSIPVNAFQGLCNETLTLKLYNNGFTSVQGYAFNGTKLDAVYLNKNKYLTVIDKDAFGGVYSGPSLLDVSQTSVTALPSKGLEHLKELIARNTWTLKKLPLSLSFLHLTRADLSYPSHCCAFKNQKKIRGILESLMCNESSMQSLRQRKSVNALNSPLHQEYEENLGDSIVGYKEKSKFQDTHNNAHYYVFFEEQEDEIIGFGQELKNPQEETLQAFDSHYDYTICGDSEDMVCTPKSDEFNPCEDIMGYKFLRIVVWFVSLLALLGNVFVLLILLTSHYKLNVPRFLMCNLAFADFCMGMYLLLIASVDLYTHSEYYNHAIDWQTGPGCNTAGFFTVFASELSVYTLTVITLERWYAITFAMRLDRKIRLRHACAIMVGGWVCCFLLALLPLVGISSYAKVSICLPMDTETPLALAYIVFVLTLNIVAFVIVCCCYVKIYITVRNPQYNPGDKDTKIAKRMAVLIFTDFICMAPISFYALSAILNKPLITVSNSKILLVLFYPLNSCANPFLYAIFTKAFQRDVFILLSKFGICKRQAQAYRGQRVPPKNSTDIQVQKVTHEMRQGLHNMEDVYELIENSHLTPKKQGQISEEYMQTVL
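cAMP rise detected as CNG-channel membrane depolarization by fluorescent dye (emission 590 nm), 30 min after compound, following 60 min dye loading containing 100 uM RO 20-1724 at room temperature. Cells: TSHR/CNG HEK 293, with parental CNG HEK 293 as control.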
HBB splicing: hemoglobin beta splicing modulation; HBB splicing reporter cell assay, activation; EGFP reporter with mutant IVS2-654 intron; response scale: normalised to 500 nM splice-correcting PNA; Potency, µM (doses to about 46.1 µM), for inactives: top-dose activation, usual class: activators; 0.06% of 65,000 active; also: potency is read from the fitted curve at half-maximal effect; 0% is about no effect
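Compounds were applied for 2 days to HeLa EGFP-654 cells, 500/well in Optimem with 2% FCS. The reporter's EGFP is disrupted by mis-splicing of beta-globin intron IVS2-654. Readout: summed well GFP fluorescence from 488 nm laser scanning; reference was 500 nM antisense […] 654 PNA.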
HEK293 cAMP ctrl: counter-screen for TSHR agonists: cAMP increase in parental HEK293; parental HEK293 CNG cAMP sensor, membrane potential fluorescence; Potency, µM (highest dose often 57.1 µM), without a hit: at the top dose activation, actives largely listed as activators; 2.5% of 73,000 active; also: potency is read from the fitted curve at half-maximal effect; % of control where 0% means no effect; nearly all actives have a fitted effect of over 55% in size
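Parental HEK 293 cells stably expressing a cAMP-gated CNG channel were loaded with membrane potential dye containing 100 uM RO 20-1724 for 60 min. Compound added for 30 min; depolarization read as fluorescence intensity at 590 nm.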
ERK AVP inh: inhibitors of vasopressin-stimulated ERK signaling pathway | 0.99% of 72,000 active | Potency, µM (titrated, usually from 57.5 µM), for the others: at the highest dose activity, negative = inhibition, usual class: inhibitors | HEK293-V1b, vasopressin-stimulated pERK AlphaScreen; also: potency is read from the fitted curve at half-maximal effect; % is scaled to controls: 0 for no effect and ±100 for the full control effect; nearly all actives have a fitted effect of over 55% in size
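Overnight-seeded V1b-HEK293 cells in 1% FBS got compound, then vasopressin (25 nM final, 5 min, 37C), then lysis buffer. AlphaScreen detection of phospho-ERK; activity normalized to basal and full-stimulation controls.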
GFP derepression: epigenetic GFP locus derepression in mouse cells; mouse C127i GFP locus derepression, cytometry, 30 h; Potency, µM (titrated, usually from 46.1 µM), inactives show top-dose GFP derepression (activation); 0.09% of 68,000 active; AID 597; also: % of control where 0% means no effect
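Murine C127i mammary cells carrying a silenced, stably integrated CMV-driven GFP reporter were treated with compound for 30 hours at 37 C. After PBS washes, GFP-positive cells were counted by laser-scanning microplate cytometry.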
UbGFP stabilizer: proteasome inhibitors stabilizing ubiquitin-GFP reporter. Ubiquitin-GFP reporter cells, proteasome inhibition, GFP fluorescence; response scale: untreated = 0%, 10 µM MG-132 = 100%. 67,000 tested, under 10 active. Potency, µM (series often up to 45.9 µM), without a hit: at the highest dose activation (GFP accumulation), hits mostly activators; active = well fitted activation curve with a large enough effect, not every such curve was filed as active; inconclusive = small, poorly fitted or top-dose-only effect, or another doubt; inactive = no such curve, though single readings can be large or run the other way; also: potency is read from the fitted curve at half-maximal effect
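U2OS cells expressing ubiquitin(G76V)-GFP, seeded overnight in 0.5% FBS medium, then treated 4 hr at 37 C across 46 uM to 2.9 nM. GFP-positive cells counted by laser cytometry (488 ex/515 em); %activity scaled between basal and 10 uM MG-132.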
The depositor's hits bear a star; ? = inconclusive; . = not tested or not shown; [ ] = dose if it differs, or a comment. A selection: hits, their analogues and other compounds. The true share with any hit is near 3.8%. Unless noted, calls follow the shape of the dose curve; as a rule, active = well fitted curve in the direction sought with a large enough effect; inconclusive = small, poorly fitted or top-dose-only effect, or another doubt; inactive = no such curve, though single readings can be large; an effect the other way counts as inactive or inconclusive.

SMILES | TSHR ag | HBB splicing | HEK293 cAMP ctrl | ERK AVP inh | GFP derepression | UbGFP stabilizer
CSc1nnc2c3ccccc3n(Cc3ccccc3)c2n1 | ? | 0% | 20µM* | -14% | 3% | -1%
O=S1(=O)[C@H]([C@H]2CC3c4ccccc4C2c2ccccc23)[C@@H](N2CCCCC2)[C@@H]1c1ccccc1 | 7%[11.4 µM] | 6%[9.22 µM] | 27%[11.4 µM] | 16%[11.5 µM] | 7%[9.22 µM] | 8%[9.17 µM]
Cc1cc(-n2c(C)cc(C(=O)CSc3nnc4sc5ccccc5n34)c2C)no1 | 5% | 0% | 2% | -2% | -1% | 2%
COc1cccc(Cn2c(=O)c(-c3cccs3)nc3cnc(Nc4cccc(OC)c4)nc32)c1 | ? | 10µM* | ? | 42% | 0%[9.22 µM] | 7%
COc1ccccc1N1CCN(C(=O)c2ccc3nc(-c4ccco4)c(-c4ccco4)nc3c2)CC1 | -9% | 1%[57.5 µM] | 0% | 16µM* | 0% | -1%
COc1ccccc1Cn1c(-c2ccco2)nc2nc3ccccc3nc21 | -1% | 2%[57.5 µM] | 13% | -18% | 13µM* | -2%
C=CCn1c(SCC(=O)c2cccs2)nc2sc(CC)cc2c1=O | ? | 2% | 16µM* | ? | 0% | -3%
CN1CCN(c2ncnc3ccc(-c4cccc(NS(C)(=O)=O)c4)cc23)CC1 | 2% | 2% | 1% | 3.2µM* | 2%[9.22 µM] | -7%
c1ccc(Cn2c(-c3ccco3)nc3nc4ccccc4nc32)cc1 | 8% | 7%[57.5 µM] | 19% | -12% | 2% | -9%
COC(=O)c1ccccc1NC(=O)CN1CCN(C23CC4CC(CC(C4)C2)C3)CC1 | ? | 2% | 7.9µM* | -1% | -3% | 3%
COC(=O)[C@@]1(Cc2ccc(OC)cc2)[C@H]2c3cc(C(=O)N(C)C)n(Cc4ccc(S(C)(=O)=O)cc4)c3C[C@H]2CN1C(=O)c1ccccc1 | ? | -2% | ? | -3% | . | .
CNc1ncnc(Sc2nc(N)nc3nc[nH]c23)c1[N+](=O)[O-] | 8%[11.4 µM] | ? | -2%[11.4 µM] | 6%[11.5 µM] | 3%[9.22 µM] | -3%[9.17 µM]
Cc1sc2ncnc(-n3cnc4ccccc43)c2c1C | -3% | -3% | -5% | -13% | 0% | 1%
Cc1nn(-c2ccccc2)c2sc(C(=O)OCc3nnc(-c4ccccc4)o3)cc12 | 23% | 1% | 30% | -7% | 1% | 5%
COc1ccc(C/C(O)=C(\C#N)c2nc3ccccc3s2)cc1 | ? | 0%[57.5 µM] | 32µM* | -23% | 0% | 0%
CCOC(=O)c1c(NC(=O)Cc2cccs2)sc(C)c1C | ? | 0%[9.22 µM] | 25µM* | ? | 2% | 3%
CCCCCC1C(=O)CCC1CC(=O)OC (stereo not given) | . | . | . | -12% | . | .
N#C/C(=C\c1ccc(O)c(O)c1)C(=O)c1ccc(O)c(O)c1 | 4% | 3% | -6% | ? | -1% | -6%
CCOC(=O)c1ccccc1NC(=O)c1ccc(NS(C)(=O)=O)cc1 | 1% | -1% | -5% | 25µM* | 2% | -3%
C=CCn1c(SCC(=O)N2CCN(C(=O)c3ccco3)CC2)nc2sc(CC)cc2c1=O | 3% | 0%[57.5 µM] | 14% | -1% | -4% | 1%
CCc1nc(N2CCCCC2)c2oc3ccccc3c2n1 | ? | 3%[57.5 µM] | 25µM* | -8% | 0% | 2%
CCCCNc1nc(C)nc2c1nc(-c1ccccc1)n2CCN1CCCCC1 | ? | -1% | 13µM* | -28% | . | -5%
COc1ccc(CC(=O)Nc2cccc(-c3nnc(-c4ccc(C)cc4)o3)c2)cc1OC | . | -1% | 28% | 7.9µM* | 6% | -6%
O=C(Nc1ccc2c(c1)OCO2)c1cccc(S(=O)(=O)N2CCCC2)c1 | 3% | 5% | 12% | 16µM* | 3% | -2%
COc1ccc(C2CC(=O)c3cnc(NC(=O)c4cccc(OC)c4)nc3C2)cc1 (stereo not given) | ? | 2%[57.5 µM] | ? | -13% | -3% | -1%
SMILES | TSHR ag | HBB splicing | HEK293 cAMP ctrl | ERK AVP inh | GFP derepression | UbGFP stabilizer
O=C(c1ccccc1Cl)N1CCN(c2ccccn2)CC1 | -8% | 0% | 3% | -5% | 4% | -4%
CCOc1ccc(-c2nnc3sc(COc4ccc(Cl)cc4)nn23)cc1 | ? | 8%[0.369 µM] | 25µM* | -5% | 0% | -5%
O=C(CCn1nc(-c2ccccc2)c2ccccc2c1=O)N1CCN(c2ccccc2)CC1 | ? | 1%[1.84 µM] | 25µM* | ? | 2% | -2%
COc1ccc(NC(=O)N2CCC3(CC2)CCN(C(=O)c2cccc(F)c2)CC3)cc1 | -3% | 3% | 4% | 3% | 0%[9.22 µM] | -7%
c1cncc(CSc2ncnc3nc[nH]c23)c1 | 2%[11.4 µM] | 3%[9.22 µM] | -2%[11.4 µM] | 0%[11.5 µM] | -3%[9.22 µM] | -3%[9.17 µM]
COc1ccc(C(=O)C2C3C4COC(O4)C(=O)C3C3C=Cc4ccccc4N32)c(OC)c1 (stereo not given) | . | . | . | -26% | . | .
CCOC(=O)c1oc2ccccc2c1NC(=O)C1CCCCC1 | ? | -2% | 16µM* | -21% | 0% | 6%
CCOC(=O)C1CCN(S(=O)(=O)c2cc(Br)cc3c2N(C(=O)C2CC2)CC3)CC1 | ? | 0% | ? | ? | -2% | 3%
Cc1nc2ncnn2c(N2CCN(C(c3ccccc3)c3ccccc3)CC2)c1C | ? | -8% | 32µM* | 25µM* | -2% | 0%
COc1ccc(-n2c(COc3ccccc3)nnc2SCc2ccc(C#N)cc2)cc1 | 15% | 3% | 17% | -9% | -3% | 25%
COC(=O)NC(c1ccccc1)[C@@]1(C(=O)OC)CCCC1=O (stereo not given in full) | 11%[11.4 µM] | 1%[9.22 µM] | 9%[11.4 µM] | -6%[11.5 µM] | . | .
C(=C\c1ccccc1)/CSc1nnc(-c2cnccn2)n1Cc1ccco1 | ? | 0% | 13µM* | -1% | 0% | ?
CCN(C(=O)c1cc2cc3ccc(C)cc3nc2o1)c1ccc(OC)cc1 | ? | 7% | 40µM* | 3% | 4% | 1%
CCCC[C@@H]1CN2[C@H](c3ccc(Br)cc3)[C@H](C)CC[C@H]2C(=O)O1 | ? | 1%[9.22 µM] | ? | 12%[11.5 µM] | . | .

Source: PubChem (National Center for Advancing Translational Sciences (NCATS))
